# Compounds with a hit are over-represented: about 2.1% of the library has one in this group of screens.
# aSyn yeast inh: alpha-synuclein toxicity inhibition in yeast; Potency, µM (series often up to 46.1 µM), for the others: top-dose growth rescue (activation), actives largely listed as activators; AID 652106; Yeast expressing alpha-synuclein, growth rescue, BacTiter-Glo, 24 h; 370,000 tested, 0.14% active; further: % of control where 0% means no effect; nearly all actives have a fitted effect of over 65% in size
#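 Galactose-induced alpha-syn yeast (OD600=0.02, raffinose-pregrown) + pinned cpd, 24 hr, 30 deg C; growth by BacTiter-Glo luminescence. Growth restoration scores as activation.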
# FUS yeast rescue: rescues growth of FUS-expressing yeast | Potency, µM (series often up to 76.6 µM), usual class: activators | S. cerevisiae FUS-expressing, growth rescue, OD600, 24 h | 390,000 tested, 0.24% active;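 further: plate controls were DMSO vehicle for no effect and reference control for full effect; nearly all actives have a fitted effect of over 55% in size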
#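 Steps: raffinose overnight preculture; dilution to OD 0.005 in 2% galactose minimal medium; compound addition (concentration series); 24hr at 30C, 99% humidity; absorbance read at 600 nm.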
# TDP43 rescue: rescues yeast growth from TDP-43 toxicity; Potency, µM (doses to about 46.1 µM), without a hit: at the top dose growth rescue (activation), hits mostly activators; AID 652104; TDP-43 expressing yeast growth rescue, BacTiter-Glo, 24 h; 410,000 tested, 1.8% active; further: % of control where 0% means no effect; nearly all actives have a fitted effect of over 50% in size
#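 Galactose-induced TDP-43 yeast, OD600=0.02, compound pinned; 24 hr, 30 deg C; BacTiter-Glo luminescence for growth. Inhibitors of TDP-43 toxicity read as activators.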
# Abeta rescue: A-beta toxicity reversal in yeast | 410,000 tested, 0.063% active | AID 1347071 | yeast expressing A-beta42, growth rescue, OD600, 48 h; response scale: 0% DMSO, 100% iron-clioquinol control | Potency, µM (titrated, usually from 46.1 µM), usual class: activators; further: nearly all actives have a fitted effect of over 55% in size
#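 Yeast growth medium received pinned compounds, then yeast cells expressing toxic A-beta were added; plates incubated at 30 C for 48 hr. Growth read as absorbance at 600 nm, normalized to DMSO and equimolar FeCl3 plus clioquinol controls.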
# The depositor's hits bear a star; i = inactive; ? = inconclusive; / = not tested or not shown; [ ] = remark or other dose. The call rests on the fitted dose curve; in most records, active means well fitted curve in the direction sought with a large enough effect; inconclusive means small, poorly fitted or top-dose-only effect, or another doubt; inactive means no such curve, though single readings can be large; an effect the other way counts as inactive or inconclusive. Potency means the concentration at half of the fitted maximal effect.
SMILES,aSyn yeast inh,FUS yeast rescue,TDP43 rescue,Abeta rescue
CCN(CC)c1ccc2c(c1)oc(=O)c1c(Cl)cc(=O)oc12,13µM*,/,21%,i
CCOC(=O)C1=C(C)NC(C)=C(C(=O)OCC)C1c1cccc([N+](=O)[O-])c1,13%,i,25µM*,i
Cn1ccc(NC(=O)Nc2ccc(Cl)cc2Cl)n1,-1%,i,14µM*,i
Cc1ccc(C(=O)Nc2ccc(Cl)cc2C)c(Cl)c1,-1%,i,14%,i
CCCCCCCCCCOC(=O)Cn1c(COc2ccccc2)[n+](C)c2ccccc21,-13%,i,-84%,i
O=C(CN(C(=O)OCC1c2ccccc2-c2ccccc21)[C@@H](Cc1ccccc1)C(=O)O)OCc1ccc(C(=O)NCc2ccccc2)cc1,/,25µM*,/,/
CCOC(=O)Nc1ccc2c(c1)N(C(=O)CN(C)C)c1ccccc1S2,-3%,i,-5%,i
CCCN1C(=O)/C(=C/c2ccc3c(c2)OCO3)NC1=S,-7%,i,14µM*,?
Cc1cc(C)n2nc(SCc3cccc(F)c3)nc2n1,0%,i,18µM*,i
CC1Oc2ccccc2C(=O)N(CC(=O)c2ccc3c(c2)OCCO3)C1=O (centres undefined),25%,i,18µM*,i
CCOc1ccc(/C=C2\SC(=S)N(CCC(=O)N(CCO)c3ccccc3)C2=O)cc1,4%,i,6%,i
O=C(Nc1nc(-c2cccs2)cs1)c1ccc(Cl)cc1,-33%,i,35µM*,i
Cc1ccccc1OC(C)C(=O)Nc1ccc2c(c1)OCCO2 (centres undefined),6%,i,11µM*,i
Cc1ccc(NC(=O)c2cc(C)n(-c3cccc(C)c3)c2C)cc1,-5%,i,?,i
Cc1ccc(S(=O)(=O)N2[C@@H](c3ccccc3)C(C(=O)O)=CC[C@H]2c2cccc(Cl)c2)cc1,-23%,i,35µM*,i
CCCc1cc(C(=O)NNC(=S)Nc2cccc(C)c2)cs1,-6%,/,8.9µM*,i
O=C1OC(Sc2ccccc2)(c2ccccc2)c2ccccc21 (centres undefined),14%,i,11µM*,i
Cc1cccc(-c2nc(CCNC(=O)Cc3ccccc3)cs2)c1,/,i,16µM*,i
CN(c1ccccc1C(=O)Nc1ccccc1-c1ccccc1)S(C)(=O)=O,2%,i,27%,i
Cc1ccc(C)c(N2CCN(C(=O)c3cc4sccc4n3C)CC2)c1,0%,?,14%,i
Cc1cccc(N2CCN(C(=O)c3cccc(S(=O)(=O)N4CCCCC4)c3)CC2)c1C,6%,i,7.1µM*,i
COC(=O)[C@]12CCCCC=C1N(CCC1=CCCCC1)C(=O)[C@H](CC(=O)NCc1ccccc1)C2,22%,i,35µM*,i
COc1cc(NC(=O)c2cc(-c3ccccc3Cl)on2)cc(OC)c1OC,-26%,i,16µM*,i
COc1cc2sc(-c3ccccc3OC)c(-c3ccc(O)cc3)c2cc1OC,-1%,i,16µM*,i
COC(=O)c1cccc(NC(=O)CC2C(=O)NCCN2C(=O)Nc2cc(C)cc(C)c2)c1 (centres undefined),6%,i,-3%,i
SMILES,aSyn yeast inh,FUS yeast rescue,TDP43 rescue,Abeta rescue
CCN1CCN(CCCNC(=O)Cn2c(-c3cccs3)cc3cc(F)ccc32)CC1,/,i,5%,i
Cc1cc2n(n1)C(c1ccc3c(c1)OCO3)Nc1c(C)cccc1-2 (centres undefined),/,i,-15%,i
O=C1CCC[C@H]2C[C@H](NCc3cccnc3)CC[C@]23CCCN13,/,i,/,/
O=C(OCc1ccccc1Cl)c1ccc(-n2cnnc2)cc1,12%,i,13µM*,i
O=C(CCC1N=C2c3ccccc3N=C(SCc3cccc(Cl)c3)N2C1=O)NCCc1ccccc1 (centres undefined),/,?,?,i
COC(=O)c1cccc(NC(=O)c2ccc(OC)c(Cl)c2)c1,2%,i,11µM*,i
Cc1ccc(Sc2ccc(N3CCCC(C(=O)Nc4ccc(Br)cc4)C3)nn2)cc1 (centres undefined),/,i,22%,i
O=C(O)C1C2C=CC(C3CC23)C1C(=O)O (centres undefined),7%,i,14µM*,i
COC(=O)[C@]12C[C@H](CC(=O)N3CCN(C(=O)C4CC4)CC3)C(=O)N(CCc3ccc(OC)c(OC)c3)C1=C[C@H](C(C)C)O[C@@H]2C1CC1,/,i,/,/
COc1ccc([C@H]2CC(=O)C=C(c3cccc(Cl)c3)C2)cc1OC,10%,i,22µM*,i

# Bioassay records from PubChem BioAssay.
